Laboratory results from ChEMBL document CHEMBL3433997, “St. Jude Leishmania screening dataset” (2016).
Where “and” joins values, the source holds several entries; their conditions need not be identical. Equal values may be shown once.

target: Solute carrier family 2, facilitated glucose transporter member 1 (Homo sapiens) (UniProt P11166); assay: ST_JUDE_LEISH: Cytotoxicity at 2uM final concentration against transgenic Leishmania Mexicana promastigotes LmGLUT1 that are glucose transport deficient and complemented with the human glucose transporter GLUT1. Activity is measured by DNA content using SYBR green in vitro; type: functional
Sequence (P11166 whole entry): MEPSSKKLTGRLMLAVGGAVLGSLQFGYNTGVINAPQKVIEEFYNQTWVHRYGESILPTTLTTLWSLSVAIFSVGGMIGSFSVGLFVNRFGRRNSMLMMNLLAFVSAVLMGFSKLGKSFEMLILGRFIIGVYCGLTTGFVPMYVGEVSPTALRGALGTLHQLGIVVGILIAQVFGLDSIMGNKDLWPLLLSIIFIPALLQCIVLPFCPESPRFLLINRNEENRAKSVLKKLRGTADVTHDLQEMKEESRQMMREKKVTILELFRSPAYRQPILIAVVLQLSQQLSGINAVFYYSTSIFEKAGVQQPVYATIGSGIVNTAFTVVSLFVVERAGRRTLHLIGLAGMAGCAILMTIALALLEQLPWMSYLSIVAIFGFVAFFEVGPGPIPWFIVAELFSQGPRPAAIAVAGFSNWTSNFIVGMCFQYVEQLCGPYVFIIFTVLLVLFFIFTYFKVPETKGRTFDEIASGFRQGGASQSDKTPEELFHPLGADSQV

SMILES	inhibition
CNCCNCc1cccc(-c2cccc(-c3nc4cccc(C)c4[nH]3)c2)c1	0.8%
CC(C)Cn1ncc2c3c(N)nc(N)nc3ccc21	4.46%
CC1Cc2ccccc2N1CC(=O)Nc1cc(C(F)(F)F)ccc1-n1cncn1 (stereo not given)	1.94%
COc1ccc(O)cc1/C=N/Nc1ccnc2cc(Cl)ccc12	7.1%
Cc1cccc2nc(-c3ccc(-c4ccc(CNCc5ccc(CN)cc5)cc4)s3)[nH]c12	5.43%
CCCCCCCN1CCC(CC(=O)Nc2ccnc3ccc(OC)cc23)C(CC)C1 (stereo not given)	-2.12%
O=C1NC(=O)C(c2cccc(NC(=O)c3ccncc3)c2)=C1c1ccccc1	1.05%
CCCCCCNC(=O)C1Cc2c([nH]c3ccc(F)cc23)C2(CCN(Cc3ccccc3)CC2)N1 (stereo not given)	12.7%
COc1ccc(CN2CCC(NCc3cccc([N+](=O)[O-])c3)CC2)cc1	5.28%
CC(CON1C(N)=NC(N)=NC1(C)C)Cc1ccc(Cl)cc1Cl (stereo not given)	-0.6%
NC(=O)c1cc2nc(Nc3ccc(F)cc3)nc(NC3CCC3)c2[nH]1	1.42%
O=C(N[C@@H](Cc1ccccc1)CN1CCC(Oc2ccc(F)cc2)CC1)c1ccc(OCCCN2CCCCC2)cc1	30.5%
Oc1ccc(Nc2ccnc3cc(Cl)ccc23)cc1	3.83%
CCCCc1ccc(NC(=O)Nc2cccc(CCNCc3ccccc3)c2)cc1	11.8%
O=C1CSc2ccc(CNC3CCN(CCc4c(F)cnc5ccc(F)cc45)CC3)nc2N1	-2.82%
CC1(C)CC(NC(=O)NC2CCN(Cc3ccccc3)CC2)CC(C)(CNC(=O)NC2CCN(Cc3ccccc3)CC2)C1 (stereo not given)	5.31%
CCN(CCCN1CCCCC1)c1cc(C)nc(Nc2cccc(C(F)(F)F)c2)n1	-5.65%
CN1CCC(NCc2ccc(-c3ccc(S(=O)(=O)NC4CCC4)s3)cc2)CC1	3.46%
Cc1cc(O)c(-c2ccc(OCc3ccc(Cl)cc3)cc2)c(C)n1	0.84%
COc1cc(Cc2cnc(N)nc2N)c2c(c1OC)OC(C)C=C2 (stereo not given)	1.59%

SMILES	inhibition
C#C[C@H]1O[C@@H](n2cnc3c(Nc4cc(Br)cc(C(F)(F)F)c4)ncnc32)[C@H](O)[C@@H]1O	3.1%
CCNc1cc(CC)nc(Nc2ccc(C)cc2)n1	33.4%
COc1ccc2nccc([C@@H](O)CN3CCC(NC(=O)C(=Cc4ccc(Cl)cc4Cl)c4ccc(-c5ccccc5)cc4)CC3)c2c1	6.27%
COc1cc(Cc2cnc(N)nc2N)cc(OC)c1OCCNC(=O)[C@@H](N)CCC(=O)O	-0.69%
O=C(NC1CCC(CCN2Cc3cccc(F)c3C2)CC1)c1cccc(-c2cccnc2)c1 (stereo not given)	0.7%
O=C(Nc1cccc(-c2cccc(-c3nc4ccccc4[nH]3)c2)c1)NC1CC1c1ccccc1 (stereo not given)	6.53% and 2.58%
O=C(/C=C/c1cc([N+](=O)[O-])ccc1Cl)N1CCC(CCN2CCC(c3c[nH]c4ccccc34)CC2)CC1	2.1%
CN1CC[C@@H](Oc2cc(C(=O)NCc3ccc(Cl)c(Cl)c3)ccc2C(F)(F)F)C1	-0.85%
CN(C)CCN(C)Cc1ccc(-c2ccc3c(Nc4ccc(Oc5ccccn5)cc4)ccnc3c2)o1	-2.89%
CC(=O)Nc1nnc(SCc2c(C)cc(C(C)(C)C)cc2C)s1	0.82%
O=S(=O)(Nc1ccc2nccc(N3CCNCC3)c2c1)c1ccc2c(Cl)cccc2c1	0.28%
COc1ccc(Oc2ccc(-c3c(C)[nH]c(C)c(Cl)c3=O)cc2)cc1	2.75%
Cc1cc(C)cc(OCC(O)CN(Cc2cc(Cl)cc(Cl)c2)C(=O)Nc2ccccc2Cl)c1 (stereo not given)	2.01%
CCNc1cc(C(=O)N[C@@H](Cc2ccccc2)[C@H](O)CN[C@@H]2CCc3ccccc32)cc(N2CCCC2=O)c1	10.5%
C=C[C@]1(C)C[C@@H](OC(=O)NC(=O)CCCS(=O)(=O)c2nnc(C)s2)[C@]2(C)[C@H](C)CC[C@]3(CCC(=O)[C@H]32)[C@@H](C)[C@@H]1O	11.1%
CCn1c(SC)nnc1C1CCCN(CC(=O)Nc2nc3ccc(OC)cc3s2)C1 (stereo not given)	4.48%
Cc1nnsc1C(=O)Nc1cccc(-c2csc(-c3nc4ccccc4[nH]3)c2)c1	2.53%
O=S(=O)(c1cc(Cl)c(Cl)cc1Cl)N1CCCCC(c2ccc(C(F)(F)F)cc2)=N1	-0.66%
COc1ccc2nccc([C@H](O)CN3CCC(NCc4ccc5c(c4C)OCCO5)CC3)c2n1	41%
Nc1nccc2ccc(-c3ccc4nccn4c3)cc12	3.49%

target: Hexose transporter 1 (Plasmodium falciparum) (UniProt O97467); assay: ST_JUDE_LEISH: Cytotoxicity at 2uM final concentration against transgenic Leishmania Mexicana promastigotes LmPfHT that are glucose transport deficient and complemented with the Plasmodium falciparum hexose transporter. Activity is measured by DNA content using SYBR green in vitro; type: functional

SMILES	inhibition
CNCCNCc1cccc(-c2cccc(-c3nc4cccc(C)c4[nH]3)c2)c1	2.47%
CC(C)Cn1ncc2c3c(N)nc(N)nc3ccc21	5.97%
CC1Cc2ccccc2N1CC(=O)Nc1cc(C(F)(F)F)ccc1-n1cncn1 (stereo not given)	2.01%
COc1ccc(O)cc1/C=N/Nc1ccnc2cc(Cl)ccc12	5.98%
Cc1cccc2nc(-c3ccc(-c4ccc(CNCc5ccc(CN)cc5)cc4)s3)[nH]c12	8.51%
CCCCCCCN1CCC(CC(=O)Nc2ccnc3ccc(OC)cc23)C(CC)C1 (stereo not given)	-1.03%
O=C1NC(=O)C(c2cccc(NC(=O)c3ccncc3)c2)=C1c1ccccc1	1.65%
CCCCCCNC(=O)C1Cc2c([nH]c3ccc(F)cc23)C2(CCN(Cc3ccccc3)CC2)N1 (stereo not given)	9.28%
COc1ccc(CN2CCC(NCc3cccc([N+](=O)[O-])c3)CC2)cc1	7.16%
CC(CON1C(N)=NC(N)=NC1(C)C)Cc1ccc(Cl)cc1Cl (stereo not given)	-1.29%
NC(=O)c1cc2nc(Nc3ccc(F)cc3)nc(NC3CCC3)c2[nH]1	1.11%
O=C(N[C@@H](Cc1ccccc1)CN1CCC(Oc2ccc(F)cc2)CC1)c1ccc(OCCCN2CCCCC2)cc1	10.5%
Oc1ccc(Nc2ccnc3cc(Cl)ccc23)cc1	4.67%
CCCCc1ccc(NC(=O)Nc2cccc(CCNCc3ccccc3)c2)cc1	11.4%
O=C1CSc2ccc(CNC3CCN(CCc4c(F)cnc5ccc(F)cc45)CC3)nc2N1	0.21%
CC1(C)CC(NC(=O)NC2CCN(Cc3ccccc3)CC2)CC(C)(CNC(=O)NC2CCN(Cc3ccccc3)CC2)C1 (stereo not given)	5.93%
CCN(CCCN1CCCCC1)c1cc(C)nc(Nc2cccc(C(F)(F)F)c2)n1	2.63%
CN1CCC(NCc2ccc(-c3ccc(S(=O)(=O)NC4CCC4)s3)cc2)CC1	1.25%
Cc1cc(O)c(-c2ccc(OCc3ccc(Cl)cc3)cc2)c(C)n1	0.22%
COc1cc(Cc2cnc(N)nc2N)c2c(c1OC)OC(C)C=C2 (stereo not given)	2.39%

SMILES	inhibition
C#C[C@H]1O[C@@H](n2cnc3c(Nc4cc(Br)cc(C(F)(F)F)c4)ncnc32)[C@H](O)[C@@H]1O	2.11%
CCNc1cc(CC)nc(Nc2ccc(C)cc2)n1	28.9%
COc1ccc2nccc([C@@H](O)CN3CCC(NC(=O)C(=Cc4ccc(Cl)cc4Cl)c4ccc(-c5ccccc5)cc4)CC3)c2c1	4.58%
COc1cc(Cc2cnc(N)nc2N)cc(OC)c1OCCNC(=O)[C@@H](N)CCC(=O)O	0%
O=C(NC1CCC(CCN2Cc3cccc(F)c3C2)CC1)c1cccc(-c2cccnc2)c1 (stereo not given)	1.22%
O=C(Nc1cccc(-c2cccc(-c3nc4ccccc4[nH]3)c2)c1)NC1CC1c1ccccc1 (stereo not given)	5.02% and 2.99%
O=C(/C=C/c1cc([N+](=O)[O-])ccc1Cl)N1CCC(CCN2CCC(c3c[nH]c4ccccc34)CC2)CC1	3.61%
CN1CC[C@@H](Oc2cc(C(=O)NCc3ccc(Cl)c(Cl)c3)ccc2C(F)(F)F)C1	-1.04%
CN(C)CCN(C)Cc1ccc(-c2ccc3c(Nc4ccc(Oc5ccccn5)cc4)ccnc3c2)o1	-0.77%
CC(=O)Nc1nnc(SCc2c(C)cc(C(C)(C)C)cc2C)s1	-2.97%
O=S(=O)(Nc1ccc2nccc(N3CCNCC3)c2c1)c1ccc2c(Cl)cccc2c1	-0.67%
COc1ccc(Oc2ccc(-c3c(C)[nH]c(C)c(Cl)c3=O)cc2)cc1	3.46%
Cc1cc(C)cc(OCC(O)CN(Cc2cc(Cl)cc(Cl)c2)C(=O)Nc2ccccc2Cl)c1 (stereo not given)	1.42%
CCNc1cc(C(=O)N[C@@H](Cc2ccccc2)[C@H](O)CN[C@@H]2CCc3ccccc32)cc(N2CCCC2=O)c1	2.63%
C=C[C@]1(C)C[C@@H](OC(=O)NC(=O)CCCS(=O)(=O)c2nnc(C)s2)[C@]2(C)[C@H](C)CC[C@]3(CCC(=O)[C@H]32)[C@@H](C)[C@@H]1O	11.3%
CCn1c(SC)nnc1C1CCCN(CC(=O)Nc2nc3ccc(OC)cc3s2)C1 (stereo not given)	3.27%
Cc1nnsc1C(=O)Nc1cccc(-c2csc(-c3nc4ccccc4[nH]3)c2)c1	3.19%
O=S(=O)(c1cc(Cl)c(Cl)cc1Cl)N1CCCCC(c2ccc(C(F)(F)F)cc2)=N1	0.43%
COc1ccc2nccc([C@H](O)CN3CCC(NCc4ccc5c(c4C)OCCO5)CC3)c2n1	59.7%
Nc1nccc2ccc(-c3ccc4nccn4c3)cc12	3.17%
